Records with an inconclusive call do not appear. Entries that show only a call come without a potency. Active and inactive are the calls of the source. The call rests on the fitted dose curve; in most records, active means well fitted inhibition curve with a large enough effect in the repeat runs; inconclusive means weak or mixed curves; inactive means no such curve, though single readings can be large or run the other way.
What follows are molecules tested against Cytochrome P450 2D6 (Homo sapiens) (UniProt P10635) (assay: Cytochrome P450 Family 2 Subfamily D Member 6 (CYP2D6) small molecule antagonists: luciferase reporter qHTS assay (AID 1671196; further: nearly all actives have a fitted effect of over 50% in size)). Conditions: P450-Glo CYP2D6 enzyme assay, luciferin luminescence, 1 h; series mostly up to 115 µM.
Excerpt: U.S. Tox21 Program National Center for Advancing Translational Sciences [NCATS] U.S. Environmental Protection Agency [EPA] National Institutes of Environmental Health Sciences [NIEHS] National Toxicology Program [NTP] U.S. Food and Drug Administration [FDA] Tox21 Assay Overview: Cytochrome P450 (CYP) enzymes are membrane-bound hemeproteins that play a key role in metabolism of drugs and xenobiotics. Evaluation of the effect of chemicals on CYP isozymes is useful to minimize the adverse drug reactions and toxicities in drug development process. Tox21 chemicals were tested for their effect on CYP enzyme activities by using P450-Glo (TM) screening systems (Promega Corporation, Madison, WI). These systems provide a luminescent method containing proluciferin substrates and are converted to luciferin products by CYP isozymes. The luciferin products formed are detected with a luciferin detection reagent, and the amount of light produced is proportional to CYP activity. P450-Glo (TM) CYP2D6 screening system (Catalog. No. V9890) was used to detect the compounds that interfere in CYP2D6 activity.
Tox21 Assay Protocol Summary: Two ul of enzyme-substrate mix was dispensed into medium binding white/solid 1536-well plates (Greiner Bio-One North America Inc., Monroe, NC) using a BioRaptr Flying Reagent Dispenser (FRD, Beckman Coulter, Brea, CA). […] The assay plates were incubated at room temperature for 10 min. Then 2 ul of NADPH regeneration solution was added to each well of the assay plates using an FRD and incubated at room temperature for 1 h. The reaction was stopped by adding 4 ul of detection reagent using an FRD and after 20 min incubation at room temperature the luminescence signal was measured using a ViewLux plate reader (Perkin Elmer, Shelton, CT). Data were expressed as relative luminescence units.
Potency means the concentration at half of the fitted maximal effect.

Sequence of Cytochrome P450 2D6 (Homo sapiens) (P10635 whole entry, looked up): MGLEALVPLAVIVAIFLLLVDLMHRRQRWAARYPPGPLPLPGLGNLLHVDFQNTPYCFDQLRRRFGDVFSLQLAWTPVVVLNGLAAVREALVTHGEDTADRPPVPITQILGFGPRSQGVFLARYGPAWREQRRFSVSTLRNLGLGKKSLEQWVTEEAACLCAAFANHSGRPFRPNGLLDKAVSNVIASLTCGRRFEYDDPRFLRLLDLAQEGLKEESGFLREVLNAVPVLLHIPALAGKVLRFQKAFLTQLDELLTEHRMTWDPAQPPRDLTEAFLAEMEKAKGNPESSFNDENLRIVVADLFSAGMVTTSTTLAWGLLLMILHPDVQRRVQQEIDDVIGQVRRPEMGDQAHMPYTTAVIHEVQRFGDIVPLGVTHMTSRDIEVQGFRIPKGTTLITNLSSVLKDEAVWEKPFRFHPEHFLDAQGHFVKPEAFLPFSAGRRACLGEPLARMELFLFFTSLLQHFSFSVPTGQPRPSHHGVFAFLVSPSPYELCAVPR

Row | Compound | Potency | activity change, negative = inhibition
1 | C=COCCCCO | inactive | 
2 | Cc1cc(N)no1 | 65.6 µM (active) | 
3 | C=CC(=O)OCC[N+](C)(C)C | inactive | 
4 | c1cc2ccc3ccc4ccc5cccc6c(c1)c2c3c4c56 |  | 0.702% [at 4.07 µM] (inactive)
5 | CCCCCCC(=O)c1ccccc1 | inactive | 
6 | CC(=O)O[C@@H]1CC2C3CCc4cc(OC(=O)c5ccccc5)ccc4C3CCC2(C)[C@H]1OC(C)=O (stereo not given in full) | inactive | 
7 | Cc1cc2c(cc1CC(=O)c1sccc1S(=O)(=O)Nc1onc(C)c1Cl)OCO2 | 2.45 µM (active) | 
8 | OCCC(F)(F)C(F)(F)C(F)(F)C(F)(F)C(F)(F)C(F)(F)F | inactive | 
9 | CC(=O)c1c(C)cc(C(C)(C)C)cc1C | inactive | 
10 | CC(C)C[P+](C)(CC(C)C)CC(C)C | 0.568 µM (active) | 
11 | CCCCCCCC(=O)N(C)C | inactive | 
12 | C/C=C(\C)C=O | inactive | 
13 | C=CCON/C(CCC)=C1\C(=O)CC(C)(C)C(C(=O)OC)=C1O | inactive | 
14 | CCCCCCCCOCCC#N | inactive | 
15 | COc1ccc(Cl)cc1C | inactive | 
16 | CC(C)(O)c1ccc(C(C)(C)O)cc1 | inactive | 
17 | C[C@@H]1CCC[C@H](C)N1CCCC(O)(c1ccccc1)c1ccccn1 (stereo not given in full) | 0.692 µM (active) | 
18 | Cc1ccc(O)c(C(=O)c2ccccc2)c1 | 11.4 µM (active) | 
19 | COCc1nnc(-c2ccc[n+]([O-])c2)n1-c1c(Cl)c(Cl)cc2[nH]c(=O)c(=O)[nH]c12 | inactive | 
20 | O=c1c(O)c(O)c1=O | inactive | 

Row | Compound | Potency | activity change, negative = inhibition
21 | CC(C)=CCC/C(C)=C\C#N | inactive | 
22 | CCOC(=O)CN1CCCC1=O | inactive | 
23 | Cc1ccccc1C#N | inactive | 
24 | CCOc1ccccc1OCCN[C@H](C)Cc1ccc(OC)c(S(N)(=O)=O)c1 | 12.3 µM (active) | 
25 | CC1=C(O)C(=O)CO1 | inactive | 
26 | O=C1CC2(CCCC2)CC(=O)N1CCNCC1COc2ccccc2O1 (stereo not given) | 0.309 µM (active) | 
27 | CCCCCCCCC1CO1 (stereo not given) | inactive | 
28 | Cc1ccc(O)c([N+](=O)[O-])c1 | 71.8 µM (active) | 
29 | N#Cc1ccccc1C#N | inactive | 
30 | CCN1CCN(C(=O)N[C@@H](C(=O)N[C@@H]2C(=O)N3C(C(=O)O)=C(CSc4nnnn4C)CS[C@H]23)c2ccc(O)cc2)C(=O)C1=O | inactive | 
31 | COC(C)(C)CC(C)=O | inactive | 
32 | O=c1[nH]c(=O)c2cn[nH]c2[nH]1 | inactive | 
33 | CCCCCCCOC(C)=O | inactive | 
34 | C=CC(=O)OCCOCCOCC | inactive | 
35 | CC(C)(C)OC(=O)c1ccccc1C(=O)O | inactive | 
36 | COc1cc(NS(=O)(=O)c2ccc(N)cc2)ncn1 | inactive | 
37 | CCCCCCCCS(=O)(=O)O | inactive | 
38 | CCN(CC)CC | 23.6 µM (active) | 
39 | Cc1ccc2ccccc2n1 | inactive | 
40 | C[C@H]1COc2c(C3(N)CC3)c(F)cc3c(=O)c(C(=O)O)cn1c23 | inactive | 
